Common to all, as to assay: NCI-60 one-dose screen, 48 h (100 = growth as untreated, 0 = no growth, -100 = all killed)
Conditions in all cases: 10 µM unless noted

Test [1] concerns SN12C renal.
Test [2] deals with UO-31 renal.
The test system of test [3] is TK-10 renal.
The test system of test [4] is ACHN renal.
Test [5] has as its system A498 renal.
Test [6] has as its system CCRF-CEM leukemia.
The test system of test [7] is MOLT-4 leukemia.
Test [8] deals with CAKI-1 renal.
Test [9] relates to SR leukemia.

Drawing on PubChem BioAssay (NCI), this text covers growth for three compounds.

The panel holds about 83,000 compounds, 20% with a hit somewhere; the sample as a whole holds those more often.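 Values shown are percent growth following 48 h exposure of cells in 96-well plates to a single concentration of compound; below 10 was considered active.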 A number with no mark means an inactive call. Calls of active or inactive are those of the source.

On to `COc1nc2c(c(=O)n1C)N=C1c3ccccc3C(=O)C1C(c1ccccc1)N2` (stereo not drawn), for which the growth in test [1] is 95.4%; in [2] it was 78.9%; in test [3], 107%; in test [4], 94%; in test [5] it was 89.1%; in [6] it was 103%. Further, the growth in [7] is 76.5%.
In the case of `O=C(NC1CCN(Cc2ccccc2)CC1)c1cc(C(=O)NC2CCN(Cc3ccccc3)CC2)cc(C(=O)NC2CCN(Cc3ccccc3)CC2)c1`, the growth in test [1] was 69.2%; in test [2], -29.8% (active); in test [4] it was 94.5%; in test [8], 12.2%; in test [5], 96.1%; in test [6], 2.34% (active). Besides, the growth in test [7] is 45.8%; in [9] it was 20.1%.
`COC(=O)[C@H]1CCCN1C(=O)[C@H]1CCCN1C(=O)[C@H](Cc1c[nH]c2ccccc12)NC(=S)Nc1cc(C(F)(F)F)cc(C(F)(F)F)c1`: the growth in test [1] is 51%; in [2], 45.5%; in test [3] it was 80.9%; in test [4] it was 49%; in test [8] it was 38.6%; in [5], 77%. Also, the figures for the growth in test [7] and in [9] were 29.4% and 4.48% (active), respectively.
